# Measured values: PubChem BioAssay AID651702 (NMMLSC, 2012)
# The campaign covered roughly 360,000 compounds. About 2,400 (0.67%) were called active.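 The calls were made as follows: active = inhibition above about 55% (limit read from the data); inconclusive = no clear call, values can overlap the other calls; inactive = the rest.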 Many of the other results were omitted from the sample, so actives are more common in it than they were.
# Experiment: LAMP-1 surface exposure blockers, TALL-104 cells – cell-based, flow cytometry, MLPCN library, primary screen (AID 651702)
# Conditions: TALL-104 LAMP-1 surface exposure, at 10 µM, hits give high values, cells stimulated with thapsigargin and PMA
row,Structure (SMILES),inhibition
1,Cc1oc(-c2cccc(Cl)c2)[n+]([O-])c1C,8% (inactive)
2,Cc1cccc(NC(=O)C2CC(=O)OC23CCCC3)c1 (configuration not stated),3.1% (inactive)
3,Cc1ccc(CN(C)Cc2cc(=O)oc3cc(C)c(Cl)cc23)cc1,-0.1% (inactive)
4,CCO/C=C1\C(=O)N(c2ccc(OCC)cc2)C(=O)c2ccccc21,-2.4% (inactive)
5,CCOc1ccc(C(C)=O)cc1COC(=O)c1cnc(Cl)c(Cl)c1,57.6% (active)
6,O=S(=O)(c1cccc2nonc12)N1CCN(c2cccc(Cl)c2)CC1,-11.1% (inactive)
7,COCCn1c(C)cc(C(=O)COC(=O)/C=C/c2cccc(OC)c2)c1C,-3.8% (inactive)
8,CC[C@@H]1CC2=C(C(=O)OC(C)(C)O2)[C@@H](CC)O1,-0.8% (inactive)
9,CCCN(CCC)c1nc2c(C)cccn2c(=O)c1/C=C1/SC(=S)N(Cc2ccco2)C1=O,57.2% (active)
10,COc1ccccc1CN1CCN(Cc2cc(OC)c(OC)cc2OC)CC1,4.3% (inactive)
11,CC(C)N1C(=O)c2ccccc2NC(=O)C1C(=O)NCc1cccs1 (configuration not stated),16.2% (inactive)
12,CCOC(=O)[C@]12CCCC=C1N(CCC1=CCCCC1)C(=O)[C@H](CC(=O)NCCCCc1ccccc1)C2,11.5% (inactive)
13,COc1ccc(Br)cc1CN(C)CC(=O)Nc1cc([N+](=O)[O-])ccc1OC,0.6% (inactive)
14,COc1ccc(CC(N)c2csc(NC(=O)Cc3ccccc3)n2)cc1 (configuration not stated),-2.9% (inactive)
15,COc1ccc(-c2oc3ncnc(NCCCO)c3c2-c2ccc(OC)cc2)cc1,70.3% (active)
16,O=S(=O)(NC1CC1)c1ccc(F)c(F)c1,-10.9% (inactive)
17,O=C(CCS(=O)(=O)c1ccccc1)NC1CCCC1,-1.3% (inactive)
18,CCn1nc(C(=O)NNS(=O)(=O)c2cc(/C=C/C(=O)O)cc(OC)c2OC)c2ccccc2c1=O,1.1% (inactive)
19,CC(C)Cc1nnc(NC(=O)CN2C(=O)NC3(CCCCC3)C2=O)s1,-0.9% (inactive)
20,COCCNC(=O)C(c1ccc(O)cc1)N(C(=O)CCC(=O)Nc1nccs1)c1ccc(C)cc1 (configuration not stated),-4.4% (inactive)
21,Cc1ccccc1CSCCNC(=O)c1ccc(N(C)S(=O)(=O)c2ccccc2)cc1,6.2% (inactive)
22,CC1CCN(C(=S)c2cccc([N+](=O)[O-])c2)CC1,0.5% (inactive)
23,COc1ccc(/C=C(\C#N)c2c[nH]c3ccccc23)cc1,90.4% (active)

row,Structure (SMILES),inhibition
1,COc1ccc(OC)c(NC(=O)CN(C)CCOc2ccc(Br)cc2)c1,93.7% (active)
2,Cc1cccc(OCC(O)Cn2c(=N)n(CCN3CCOCC3)c3ccccc32)c1 (configuration not stated),1.7% (inactive)
3,COc1ccc(OC)c(CN2C(=O)CCC2(C)c2nnnn2Cc2ccccc2)c1 (configuration not stated),-8.5% (inactive)
4,COc1ccccc1CC(NC(C)=O)C(=O)NC1CCN(C(=O)Nc2ccccc2Cl)CC1 (configuration not stated),6.8% (inactive)
5,CCOC(=O)C1C(C)C(C(C)(C)C)N(S(=O)(=O)c2ccc(C)cc2)C1c1ccccc1 (configuration not stated),-9.6% (inactive)
6,CCOC(=O)C1(CCOc2ccccc2)CCN(Cc2ccc(C#CCCO)cc2)CC1,55.8% (active)
7,COc1ccc(-c2c(C#Cc3ccccc3)c3ccccc3n2C)cc1,-3.3% (inactive)
8,COc1cccc(CNc2nc(C(F)(F)F)nc3ccccc23)c1,65.7% (active)
9,O=C(CCc1nnc2ccc(NCc3ccccc3Cl)nn12)NCC1CCN(C2CCCC2)C1 (configuration not stated),-2.5% (inactive)
10,Nc1ccn(CC(=O)N2CCN(c3ccccn3)CC2)c(=O)n1,6.5% (inactive)
11,O=C(CC(CC(=O)c1ccccc1)c1ccco1)c1ccccc1,4.2% (inactive)
12,CC(=O)Nc1ccc(NC(=O)CSc2nnnn2C2CCCCC2)cc1,-2.8% (inactive)
13,CCOC(=O)CN1CC23C=CC(O2)C(C(=O)Nc2ccc(F)cc2)C3C1=O (configuration not stated),1.3% (inactive)
14,Cc1ccc(N(CC(=O)Nc2cc(C)cc(C)c2)S(=O)(=O)c2cccc3nonc23)cc1,2.1% (inactive)
15,CCOc1ccc(C(C)=O)cc1COC(=O)CNC(=O)c1cccs1,-4.6% (inactive)
16,COCc1c(C(=O)N/N=C/C2CC=CCC2)nnn1-c1nonc1N (configuration not stated),1.4% (inactive)
17,CCOC(=O)C1(C)CCCN(C(=O)c2cccc(Cl)c2)C1 (configuration not stated),1.7% (inactive)
18,COc1ccc(NC(=O)C(C)SCc2ccccc2)cc1 (configuration not stated),-0.5% (inactive)
19,CC(O)CN(Cc1ccc(Cl)cc1)CC(C)O (configuration not stated),0.5% (inactive)
20,COc1ccc(S(=O)(=O)NCC(c2ccco2)N2CCOCC2)cc1 (configuration not stated),-1.5% (inactive)
21,CCN1CCN(CCNC(=O)c2ccc3c(c2)NC(=O)/C(=C\c2cccc(Cl)c2)S3)CC1,10.1% (inactive)
22,CCOC(=O)C1(Cc2cccc(OC)c2)CCN(C(C)COC)CC1 (configuration not stated),-0.5% (inactive)
23,C#CCN1CC(C)/C(=N/O)CC1C (configuration not stated),0.9% (inactive)

row,Structure (SMILES),inhibition
1,Cc1cccc(N2CCN(C(=O)c3cccc(N4C(=O)C5C6C=CC(C6)C5C4=O)c3)CC2)c1C (configuration not stated),-1.1% (inactive)
2,O=C(CN1C(=O)NC2(CCc3ccccc32)C1=O)NC1CCCCC1 (configuration not stated),-1.5% (inactive)
3,COc1ccc(NC(=O)C2=CC(c3ccc(OC)c(OC)c3)=NS(=O)(=O)N2C)cc1,-5.8% (inactive)
4,CC(C)(C)c1cc2cccnc2n1Cc1ccccc1,0% (inactive)
5,Cc1cnc(C(=O)OCc2c(C)cc(C(C)(C)C)cc2C)cn1,63.8% (active)
6,Cn1c(=O)c([N+](=O)[O-])c(Oc2ccccc2)c2ccccc21,-0.7% (inactive)
7,Cc1cc(C)n(CCNC(=O)CC2C(=O)NCCN2Cc2ccc(C)o2)n1 (configuration not stated),-10.6% (inactive)
8,COc1cccc(CNc2ncc(-c3ccccc3)n2C)c1,1% (inactive)
9,CC(=O)OCC(=O)C1(O)CCC2C3CC(C)C4=CC(=O)CCC4(C)C3C(O)CC21C (configuration not stated),-8.4% (inactive)
10,CC1CCC(CN2CCN=C2N(C)C)CC1 (configuration not stated),8.2% (inactive)
11,Cc1cc(SCC(=O)c2ccccc2)nc(SCC(=O)c2ccccc2)n1,78.5% (active)
12,CC(C)(O)C#Cc1ccc(CN2CCC(CO)(CCc3ccccc3)CC2)cc1,-3% (inactive)
13,CC(=O)c1c(C)[nH]c(C(=O)COC(=O)c2cccc(S(=O)(=O)N(C)c3ccccc3)c2)c1C,75.4% (active)
14,COc1ccccc1NC(=O)C(C)OC(=O)c1ccc(-n2cnnn2)cc1 (configuration not stated),2.1% (inactive)
15,O=C(NC(=O)c1ccccc1N1CCCCC1)Nc1ccc(Br)cc1,84.6% (active)
16,O=C(CSc1ccccc1)Nc1nnc(/C=C/c2ccccc2)s1,-0.2% (inactive)
17,OCCNCCOc1ccc(Cl)c(Cl)c1,6.6% (inactive)
18,O=C(CCn1nnc2ccccc21)OCC(=O)c1ccc([N+](=O)[O-])cc1,-4.6% (inactive)
19,O=S(=O)(Nc1ccc(OC(F)(F)F)cc1)c1cccc2nonc12,-6.5% (inactive)
20,O=S(=O)(N/N=C\c1cccn1-c1ccccc1)c1ccc2ccccc2c1,-0.4% (inactive)
21,CCOc1ccc(Cl)cc1-c1cc(C(=O)NCc2cccs2)[nH]n1,66.5% (active)
22,COc1cccc(CN(C)CC(=O)Nc2ccccc2C(=O)Nc2ccccc2)c1,8.4% (inactive)
23,CCCCn1c(-c2cccc(C)c2)nc2cc3[nH]c(=O)c(C(C)C)nc3cc21,7.2% (inactive)

row,Structure (SMILES),inhibition
1,CCOC(=O)N1CCN(c2cc(C)c([N+](=O)[O-])cc2F)CC1,-1% (inactive)
2,CCOC(=O)C1=C(C)N(C[C@@H]2CC[C@@H](Cc3ccc(-c4ccccc4)cc3)O2)C(=O)NC1c1ccc([N+](=O)[O-])cc1 (some centres not stated),1.6% (inactive)
3,Cc1ccc(-c2ccnc3nc(Sc4ncc(C(F)(F)F)cc4Cl)nn23)cc1,67.5% (active)
4,Nc1nnc(SCC(=O)OCc2ccc(Cl)c(Cl)c2)s1,-1.6% (inactive)
5,O=C(Cc1coc2ccc3ccccc3c12)NCc1cccs1,-2.5% (inactive)
6,CCOC(=O)CSc1nc2c(sc(=S)n2CCc2ccccc2)c(=O)n1Cc1ccco1,55.7% (active)
7,COc1cc(NC(=O)COC(=O)c2cc(S(=O)(=O)N3CCOCC3)ccc2F)cc(OC)c1,-1.4% (inactive)
8,CC1(C2CC2)NC(=O)N(CC(=O)N2CCN(c3ccccc3F)CC2)C1=O (configuration not stated),2% (inactive)
9,Cc1ccc(C2(c3ccc(C)cc3)NC(=O)N(Cc3c(C)noc3C)C2=O)cc1,4.4% (inactive)
10,COc1ccc(Cl)cc1C(=O)OCC(=O)NCc1cccs1,20.4% (inactive)
11,Cc1cccc(N2CCC(NCc3c(C(=O)N4CCCCC4)nc4c(C)cccn34)CC2)c1,60.5% (active)
12,COc1ccccc1N1CCN(c2ncnc3sc(C)c(-c4ccccc4)c23)CC1,57.5% (active)
13,CC(C)(C)NC(=O)CN(Cc1cccs1)C(=O)CNS(=O)(=O)c1ccccc1,-2.2% (inactive)
14,O=C(O)C1CCN(c2ccc([N+](=O)[O-])cc2[N+](=O)[O-])CC1,-1.4% (inactive)
15,CCOc1ccc(OCC)c(NC(=O)CSc2nnc(Cn3cnc4ccccc43)n2C)c1,0.1% (inactive)
16,Cc1nc2nc(SCC(=O)c3ccccc3)[nH]c2cc1Br,-2.1% (inactive)
17,Cc1cccc(NC(=O)c2cccc(C(=O)Nc3cccc(C)c3C)n2)c1C,-1.9% (inactive)
18,Brc1ccccc1C1Nc2cccc3cccc(c23)N1,72.2% (active)
19,O=C(Nc1ccc(Cl)cn1)c1ccccc1-c1ccccc1,-5.1% (inactive)
20,CC1CC(C)CN(CCOc2cccc3ccccc23)C1 (configuration not stated),7.6% (inactive)
21,COc1ccccc1-c1nc(C(F)(F)F)c(OC)o1,1.1% (inactive)
22,NC(=S)NN=C1CCCC(C(F)(F)F)C1 (configuration not stated),-3% (inactive)
23,O=C(COC(=O)c1ccccc1SCC(=O)N1CCCC1)Nc1ccccc1OC(F)F,-7.8% (inactive)
